{"source": "paper PMC7862700", "about": "“An all-to-all approach to the identification of sequence-specific readers for epigenetic DNA modifications on cytosine”", "assay_in_all_cases": "DAPPL (digital affinity profiling via proximity ligation, sequencing); 10 mM Tris-HCl pH 7.5, 50 mM NaCl, 1 mM DTT, 4% glycerol, room temperature, 30 min; GST-TFs on glutathione beads, 16-mer random dsDNA library, 0.1% formaldehyde crosslink after washing; high values mean tight binding", "settings_in_all_cases": "protein: recombinant; tags: N-terminal GST; dsDNA, one strand shown", "key": {"[1]": {"biological_target": "SPI1 (Homo sapiens, UniProt P17947 1-270)", "how_it_was_run": "(§1)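 Human transcription factors fused to GST were expressed in yeast, captured on glutathione beads, given DNA barcodes and pooled with a GST-only negative control. Pools were incubated with 200 nmole of a 16-mer random double-stranded DNA library in Tris/NaCl/DTT/glycerol buffer at room temperature for 30 min. They were then washed, crosslinked with 0.1% formaldehyde, proximity-ligated (BsaI/T4 ligase, 1 h, 37 °C), PCR-amplified and sequenced on an Illumina NextSeq500. Binding signal is each 6-mer's read frequency for a factor divided by its frequency for the GST control.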"}, "[2]": {"biological_target": "T1, ELF3 (Homo sapiens, UniProt P78545 1-371)", "T1 sequence": "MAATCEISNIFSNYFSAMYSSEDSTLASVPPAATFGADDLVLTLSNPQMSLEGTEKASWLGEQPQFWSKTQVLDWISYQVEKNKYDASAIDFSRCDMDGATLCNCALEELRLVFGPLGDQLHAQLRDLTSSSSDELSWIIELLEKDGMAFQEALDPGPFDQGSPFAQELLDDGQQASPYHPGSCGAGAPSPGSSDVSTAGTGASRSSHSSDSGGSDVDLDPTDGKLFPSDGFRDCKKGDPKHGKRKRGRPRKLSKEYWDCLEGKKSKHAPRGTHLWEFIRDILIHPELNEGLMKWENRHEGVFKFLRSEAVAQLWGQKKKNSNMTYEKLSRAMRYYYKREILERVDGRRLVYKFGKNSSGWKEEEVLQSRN", "how_it_was_run": "as §1"}, "[3]": {"biological_target": "ETV1 (Homo sapiens, UniProt P50549 1-477)", "sequence (P50549 whole entry)": "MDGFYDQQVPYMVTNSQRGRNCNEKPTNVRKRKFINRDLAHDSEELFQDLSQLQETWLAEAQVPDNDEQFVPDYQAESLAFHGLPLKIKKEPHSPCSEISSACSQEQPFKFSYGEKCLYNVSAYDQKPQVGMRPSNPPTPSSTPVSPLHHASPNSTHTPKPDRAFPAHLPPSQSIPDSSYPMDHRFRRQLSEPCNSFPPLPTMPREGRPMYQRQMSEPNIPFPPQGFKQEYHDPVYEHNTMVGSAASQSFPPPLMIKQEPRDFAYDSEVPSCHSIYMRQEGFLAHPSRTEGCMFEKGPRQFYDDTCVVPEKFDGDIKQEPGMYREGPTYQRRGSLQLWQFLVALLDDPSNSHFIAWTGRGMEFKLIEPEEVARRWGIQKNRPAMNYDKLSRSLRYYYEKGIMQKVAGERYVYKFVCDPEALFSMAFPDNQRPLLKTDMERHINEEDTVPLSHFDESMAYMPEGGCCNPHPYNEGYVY", "how_it_was_run": "as §1"}, "[4]": {"biological_target": "T2, GABPA (Homo sapiens, UniProt Q06546 1-454)", "T2 sequence": "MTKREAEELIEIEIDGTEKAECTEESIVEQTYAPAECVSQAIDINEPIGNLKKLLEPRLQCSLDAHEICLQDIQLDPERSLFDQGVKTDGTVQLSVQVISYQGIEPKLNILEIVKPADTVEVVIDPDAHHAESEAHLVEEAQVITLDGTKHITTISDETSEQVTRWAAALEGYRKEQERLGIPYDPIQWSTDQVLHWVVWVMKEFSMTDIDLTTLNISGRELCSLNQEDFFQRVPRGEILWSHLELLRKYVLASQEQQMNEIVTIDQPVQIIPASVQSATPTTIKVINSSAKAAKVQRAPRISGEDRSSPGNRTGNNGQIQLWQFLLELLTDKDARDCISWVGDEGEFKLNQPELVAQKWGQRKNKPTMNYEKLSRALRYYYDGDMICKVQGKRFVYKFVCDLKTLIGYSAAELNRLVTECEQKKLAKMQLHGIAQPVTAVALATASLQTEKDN", "how_it_was_run": "as §1"}, "[5]": {"biological_target": "T3, ELK3 (Homo sapiens, UniProt P41970 1-407)", "T3 sequence": "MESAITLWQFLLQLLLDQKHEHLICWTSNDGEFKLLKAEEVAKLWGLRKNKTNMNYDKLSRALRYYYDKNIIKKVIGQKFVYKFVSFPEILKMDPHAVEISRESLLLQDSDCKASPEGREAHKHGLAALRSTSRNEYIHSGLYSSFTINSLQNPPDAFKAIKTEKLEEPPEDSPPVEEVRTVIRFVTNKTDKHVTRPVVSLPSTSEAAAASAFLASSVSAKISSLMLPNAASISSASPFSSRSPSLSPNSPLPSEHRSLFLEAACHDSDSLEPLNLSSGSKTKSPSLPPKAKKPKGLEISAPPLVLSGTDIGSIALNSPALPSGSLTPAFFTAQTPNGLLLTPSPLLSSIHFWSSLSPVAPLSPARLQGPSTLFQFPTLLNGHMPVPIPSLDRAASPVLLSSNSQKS", "how_it_was_run": "as §1"}, "[6]": {"biological_target": "T4, ETV2 (Homo sapiens, UniProt O00321 1-342)", "T4 sequence": "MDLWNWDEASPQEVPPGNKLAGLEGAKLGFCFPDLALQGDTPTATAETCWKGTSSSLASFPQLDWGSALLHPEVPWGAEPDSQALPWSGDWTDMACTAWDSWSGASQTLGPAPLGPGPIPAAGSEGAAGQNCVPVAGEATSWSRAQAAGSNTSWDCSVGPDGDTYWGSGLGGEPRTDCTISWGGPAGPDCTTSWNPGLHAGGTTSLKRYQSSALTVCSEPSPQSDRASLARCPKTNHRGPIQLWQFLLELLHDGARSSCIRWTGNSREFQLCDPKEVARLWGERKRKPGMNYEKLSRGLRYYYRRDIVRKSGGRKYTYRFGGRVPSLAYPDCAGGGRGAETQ", "how_it_was_run": "as §1"}, "[7]": {"biological_target": "CRX (Homo sapiens, UniProt O43186 1-299)", "sequence (O43186 whole entry)": "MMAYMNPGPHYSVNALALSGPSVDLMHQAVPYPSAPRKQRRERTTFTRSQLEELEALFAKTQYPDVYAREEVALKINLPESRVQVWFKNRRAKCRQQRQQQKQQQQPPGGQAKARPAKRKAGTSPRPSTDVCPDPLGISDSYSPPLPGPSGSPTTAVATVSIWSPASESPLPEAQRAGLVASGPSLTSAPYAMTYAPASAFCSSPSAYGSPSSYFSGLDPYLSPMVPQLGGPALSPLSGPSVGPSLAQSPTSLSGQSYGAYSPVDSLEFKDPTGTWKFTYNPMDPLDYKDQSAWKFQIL", "how_it_was_run": "as §1"}, "[8]": {"biological_target": "T5, ETV7 (Homo sapiens, UniProt Q9Y603 1-341)", "T5 sequence": "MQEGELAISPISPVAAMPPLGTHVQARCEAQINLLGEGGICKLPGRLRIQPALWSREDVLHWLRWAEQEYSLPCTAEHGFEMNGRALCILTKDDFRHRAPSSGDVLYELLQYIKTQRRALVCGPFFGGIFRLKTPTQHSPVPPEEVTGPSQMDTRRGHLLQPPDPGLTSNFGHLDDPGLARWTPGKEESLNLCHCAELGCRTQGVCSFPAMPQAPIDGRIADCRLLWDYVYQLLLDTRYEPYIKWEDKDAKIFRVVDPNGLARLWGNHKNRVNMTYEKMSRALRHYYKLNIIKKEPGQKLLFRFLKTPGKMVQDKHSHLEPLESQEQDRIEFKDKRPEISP", "how_it_was_run": "as §1"}, "[9]": {"biological_target": "T6, ERF (Homo sapiens, UniProt P50548 1-548)", "T6 sequence": "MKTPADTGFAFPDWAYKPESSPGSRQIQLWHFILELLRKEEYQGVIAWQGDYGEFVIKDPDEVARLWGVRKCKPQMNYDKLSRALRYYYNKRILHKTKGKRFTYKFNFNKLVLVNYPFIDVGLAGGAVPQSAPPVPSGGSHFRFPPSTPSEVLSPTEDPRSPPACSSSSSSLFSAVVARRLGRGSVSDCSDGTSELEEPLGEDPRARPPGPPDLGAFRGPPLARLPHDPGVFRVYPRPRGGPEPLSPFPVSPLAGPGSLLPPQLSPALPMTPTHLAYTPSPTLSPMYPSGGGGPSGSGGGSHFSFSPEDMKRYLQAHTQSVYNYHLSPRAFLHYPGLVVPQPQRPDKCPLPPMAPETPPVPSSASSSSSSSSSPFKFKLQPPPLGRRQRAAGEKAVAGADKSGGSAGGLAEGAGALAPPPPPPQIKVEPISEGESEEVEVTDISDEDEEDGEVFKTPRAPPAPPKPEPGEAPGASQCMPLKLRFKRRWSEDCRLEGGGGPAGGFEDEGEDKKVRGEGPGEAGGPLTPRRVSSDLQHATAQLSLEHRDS", "how_it_was_run": "as §1"}}}
{"sequence": "GTAGCC", "values": [{"measurement": "binding signal", "setting": "[1]", "result": "1.03 fold enrichment (6-mer frequency, TF over GST control)"}, {"measurement": "binding signal", "setting": "[2]", "result": "1.06 fold enrichment (6-mer frequency, TF over GST control)"}, {"measurement": "binding signal", "setting": "[3]", "result": "1 fold enrichment (6-mer frequency, TF over GST control)"}]}
{"sequence": "AGGCCT", "values": [{"measurement": "binding signal", "setting": "[4]", "result": "1.08 fold enrichment (6-mer frequency, TF over GST control)"}, {"measurement": "binding signal", "setting": "[5]", "result": "1.01 fold enrichment (6-mer frequency, TF over GST control)"}, {"measurement": "binding signal", "setting": "[6]", "result": "1.01 fold enrichment (6-mer frequency, TF over GST control)"}, {"measurement": "binding signal", "setting": "[7]", "result": "1.07 fold enrichment (6-mer frequency, TF over GST control)"}, {"measurement": "binding signal", "setting": "[8]", "result": "1.01 fold enrichment (6-mer frequency, TF over GST control)"}]}
{"sequence": "CTAGTG", "values": [{"measurement": "binding signal", "setting": "[2]", "result": "1.01 fold enrichment (6-mer frequency, TF over GST control)"}]}
{"sequence": "TTGGGA", "values": [{"measurement": "binding signal", "setting": "[6]", "result": "1.03 fold enrichment (6-mer frequency, TF over GST control)"}, {"measurement": "binding signal", "setting": "[7]", "result": "1.04 fold enrichment (6-mer frequency, TF over GST control)"}]}
{"sequence": "GTCAAA", "values": [{"measurement": "binding signal", "setting": "[2]", "result": "1 fold enrichment (6-mer frequency, TF over GST control)"}, {"measurement": "binding signal", "setting": "[3]", "result": "1 fold enrichment (6-mer frequency, TF over GST control)"}]}
{"sequence": "TCATAG", "values": [{"measurement": "binding signal", "setting": "[2]", "result": "1.04 fold enrichment (6-mer frequency, TF over GST control)"}, {"measurement": "binding signal", "setting": "[9]", "result": "1 fold enrichment (6-mer frequency, TF over GST control)"}]}
{"sequence": "GACTTG", "values": [{"measurement": "binding signal", "setting": "[2]", "result": "1.08 fold enrichment (6-mer frequency, TF over GST control)"}]}
{"sequence": "TGCGTC", "values": [{"measurement": "binding signal", "setting": "[4]", "result": "1.01 fold enrichment (6-mer frequency, TF over GST control)"}, {"measurement": "binding signal", "setting": "[6]", "result": "1.04 fold enrichment (6-mer frequency, TF over GST control)"}, {"measurement": "binding signal", "setting": "[2]", "result": "1.03 fold enrichment (6-mer frequency, TF over GST control)"}, {"measurement": "binding signal", "setting": "[8]", "result": "1.04 fold enrichment (6-mer frequency, TF over GST control)"}]}
